Tests used:
[1] = NFkB reporter suppression in cystic fibrosis bronchial cells – cell-based, uHTS hits, panel, cytotoxicity readout, dose response (AID 624344); conditions: CF bronchial epithelial cells, PAF-induced NFkB reporter inhibition, with PAF, run 1; at 79 µM (top of the series) unless noted
[2] = as above; conditions: CF bronchial epithelial cells, PAF-induced NFkB reporter inhibition, with PAF, run 2; at 79 µM (top of the series) unless noted

Row | Compound | inhibition [1] | inhibition [2]
1 | CCN1CCN(Cc2ccc(NC(=O)c3ccc(C)c(NC(=O)c4ccc5n[nH]nc5c4)c3)cc2C(F)(F)F)CC1 | 101% | 111%
2 | O=[N+]([O-])c1ccc(NC(=S)NCCc2ccc(F)cc2)cc1 | 115% | 105%
3 | Cn1c(Sc2ccc(Br)cc2)c(C=O)c2ccccc21 | 108% | 112%
4 | CC(C)C[C@H]1CNC(=S)N1C[C@H]1CCCN1C[C@H](Cc1ccccc1)N1C[C@H](Cc2ccc(O)cc2)N(CC2CCCCCC2)C1=S | 103% | 112%
5 | O=C(Nc1ccncc1)c1c(Cl)cccc1Cl | 112% | 101%
6 | Cc1ccc(S(=O)(=O)Nc2cccc3cccnc23)c([N+](=O)[O-])c1 | 101% [at 39.5 µM] | 94.2% [at 39.5 µM]
7 | COc1cc2c(c(OC)c1OC)-c1ccc(NCc3ccccc3)c(=O)cc1C(NC(C)=O)CC2 (stereo not drawn) | 94.4% | 112%
8 | COc1cc(C2c3cc4c(cc3C3OC(=O)C2C3CO)OCO4)cc(OC)c1OC (stereo not drawn) | 91.1% | 94.7%
9 | O=C(Nc1ccc(F)cc1)Nc1ccc(N2CCCC2)c(S(=O)(=O)Nc2ccccc2Cl)c1 | 111% | 89.3%
10 | COc1cccc(Nc2ncnc3ccc(Br)cc23)c1 | 119% | 105%
11 | N=C1N(c2ccccc2)C(=S)C(=Nc2ccccc2)N1c1ccccc1 | 114% | 103%
12 | Cc1ccc(NC(=O)c2cc(C(=O)c3cc(Cl)ccc3O)cn(-c3ccc(C)cc3)c2=O)cc1 | 65.5% | 96.9%
13 | CCOC(=O)c1[nH]c2c(c1C)C(=O)CC(c1ccco1)C2 (stereo not drawn) | 40.8% | 98.7%
14 | COC(=O)c1ccc(-c2ccc(OC)c([C@H]3[C@H]4C=CC[C@@H](C)[C@@H]4C(=O)N3Cc3ccccc3)c2)cc1 | 111% | 80%

From PubChem BioAssay
